We go through three compounds from PubChem BioAssay AID504527 (The Scripps Research Institute Molecular Screening Center, 2011).

Calls of active or inactive are those of the source.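 The calls were made as follows: active = two or more serine hydrolases at least half inhibited, plus every target band half blocked in a general-probe test; inactive = under two enzymes half blocked, or any target band not.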

This assay is described as follows: general off-target profile by competitive ABPP – fluorescence, gel-based ABPP, powder samples, selectivity assay for PAFAH2 inhibitor project, late-stage follow-up (AID 504527). The settings on record: BW5147 murine T-cell proteome, FP-Rh fluorescence, competitor FP-biotin, probe test compound; non-competed targets by FP-biotin, at 20 µM, stronger effect = lower value.

Regarding `C#CCOCCOCCOCCN(Cc1ccccc1)C(=O)n1nccn1`, the count of non-competed proteins amounted to 0 and the call was active.

Take `C#CCOCCOCCOCCN(Cc1ccccc1)C(=O)n1ncc(-c2ccccc2)n1`: the count of non-competed proteins came out at 0 and the compound was classed as active.

For `C#CCOCCOCCOCCN(Cc1ccccc1)C(=O)n1nc2cccnc2n1`, the count of non-competed proteins came to 3 and the compound was classed as inactive.
